MOR-DOR ag – agonists of OPRM1-OPRD1 heterodimerization, primary screen, cell-based, luminescence | hit rate 0.3% among 340,000 | activation, % at 9.3 µM | cells; in the data active means activation above about 18%
Target sequence (P35372 whole entry, looked up): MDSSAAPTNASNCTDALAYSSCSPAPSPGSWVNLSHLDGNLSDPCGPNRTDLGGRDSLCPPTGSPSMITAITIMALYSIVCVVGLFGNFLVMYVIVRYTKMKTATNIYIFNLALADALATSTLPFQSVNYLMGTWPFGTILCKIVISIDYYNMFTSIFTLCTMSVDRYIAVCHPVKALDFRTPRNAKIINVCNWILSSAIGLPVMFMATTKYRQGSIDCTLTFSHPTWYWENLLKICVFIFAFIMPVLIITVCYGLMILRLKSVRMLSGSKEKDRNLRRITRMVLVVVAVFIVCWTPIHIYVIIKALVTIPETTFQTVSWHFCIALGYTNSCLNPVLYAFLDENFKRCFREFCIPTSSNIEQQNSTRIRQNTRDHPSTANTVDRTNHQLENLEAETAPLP
Target sequence (P41143 whole entry, looked up): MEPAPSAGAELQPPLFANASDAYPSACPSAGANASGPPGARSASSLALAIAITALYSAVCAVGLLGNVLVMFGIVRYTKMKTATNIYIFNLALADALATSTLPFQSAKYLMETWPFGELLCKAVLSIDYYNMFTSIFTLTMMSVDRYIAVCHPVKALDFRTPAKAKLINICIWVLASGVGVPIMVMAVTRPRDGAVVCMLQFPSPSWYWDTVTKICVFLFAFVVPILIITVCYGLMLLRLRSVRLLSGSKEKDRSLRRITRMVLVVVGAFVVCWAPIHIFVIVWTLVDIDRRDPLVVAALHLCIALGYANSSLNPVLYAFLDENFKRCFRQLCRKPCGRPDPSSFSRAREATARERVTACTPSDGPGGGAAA
HTR5A ag – HTR5A agonists in luminescence cell assay, primary screen, counter-screen for OPRM1-OPRD1 heterodimer agonist project, full-deck HTS. 5-hydroxytryptamine receptor 5A (Homo sapiens), P47898. cell-based. activation, % at 9.3 µM. hit rate 0.61% among 340,000; in the data active means activation mostly above about 9.5%, no sharp cut-off; inactive means mostly below about 7.6%
HTR5A inv ag – HTR5A inverse agonists in luminescence cell assay, primary screen, counter-screen for OPRM1-OPRD1 heterodimer inverse agonist project, full-deck HTS. hit rate 0.083% among 340,000. inhibition, % at 9.3 µM. 5-hydroxytryptamine receptor 5A (Homo sapiens), P47898. HTR5A cell line, inverse agonism; in the data active means inhibition mostly above about 23%, no sharp cut-off; inactive means mostly below about 18%
OPRM1-OPRD1 inv – inverse agonists of MOR-DOR heterodimerization, primary screen, cell-based, luminescence; inhibition, % at 9.3 µM; Mu-type opioid receptor (Homo sapiens) + Delta-type opioid receptor (Homo sapiens), …; hit rate 0.21% among 340,000; cell-based MOR-DOR heterodimer luminescence, inverse agonism; in the data active means inhibition above about 22%, passing the limit was not always enough
OPRM1-D1 inv cf – inverse agonists of MOR-DOR heterodimerization, confirmation, cell-based, luminescence | shares compounds with OPRM1-OPRD1 inv | cells expressing OPRM1/OPRD1 heterodimer | inhibition, % at 9.3 µM | hit rate 20% among 580; in the data active means inhibition above about 32%
HTR5A inv count – HTR5A inverse agonists, counter-screen for OPRM1-OPRD1 inverse agonist project, cell-based, luminescence; 580 tested, under 10 active; inhibition, % at 9.3 µM; shares compounds with OPRM1-OPRD1 inv; HTR5A-expressing cells, inverse agonism; call rule not given here
Large screens that a line does not name were inactive (follow-up assays come after a bar, where shown). Sampled rows, rich in hits. Any-hit rate of the full collection: about 1.1%.

O=C(Oc1ccccc1F)c1ccc2c(=O)n3c(nc2c1)CCC3	none
C/C(CC(=O)Nc1ccc(N(C)C)cc1)=N\NC(=O)c1cnccn1	OPRM1-OPRD1 inv 38.6 | OPRM1-D1 inv cf inactive | HTR5A inv count inactive
C=CCC1C=C(C)CC(CC=C)N1 (centres undefined)	none
Cc1c(CC(=O)N2C[C@H]3C[C@@H](C2)c2cccc(=O)n2C3)c(=O)oc2cc3occ(C(C)(C)C)c3cc12	none
CCNC(=S)NNC(=O)CSc1nc2ccccc2n1C	OPRM1-OPRD1 inv 38.3 | OPRM1-D1 inv cf inactive | HTR5A inv count inactive
O=C(c1ccc(-c2cccc(C(F)(F)F)c2)o1)N1CCN(c2ccccc2O)CC1	none
COCCN(C(=O)CCC(=O)Nc1cccnc1)C(C(=O)NC1CCCCC1)c1ccccc1 (centres undefined)	OPRM1-OPRD1 inv 35.9 | OPRM1-D1 inv cf inactive | HTR5A inv count inactive
Cc1ccc(NC(=S)NCCc2ccccc2)c(C)c1	none
Fc1ccccc1COc1ccc(Br)cc1CNCc1cccnc1	none
O=C(c1ccco1)N1C(=O)c2cccc3cccc1c23	none
CCn1nc(C(=O)OCC(=O)c2c[nH]c3ccccc23)c2ccccc2c1=O	none
CCn1c(C)cs/c1=N\S(=O)(=O)c1ccccc1	none
CC(C)(C)C(=O)NC(=S)NNC(=O)c1ccc(Cl)cc1Cl	OPRM1-OPRD1 inv 39 | OPRM1-D1 inv cf inactive | HTR5A inv count inactive
COc1cccc(/C=C/C(=O)OCC(=O)c2c(N)n(C)c(=O)n(C)c2=O)c1	none
O=C(COC(=O)c1cccnc1)c1ccc(Cl)c(Cl)c1	OPRM1-OPRD1 inv 56.9 | OPRM1-D1 inv cf inactive | HTR5A inv count inactive
O=C(c1ccco1)N1CCN(C(=O)c2cc(-c3ccncc3)nc3ccc(Br)cc23)CC1	none
O=C(CN1CCN(S(=O)(=O)c2ccc(Cl)cc2)CC1)c1ccc(O)c(O)c1	none
Oc1[nH]c2ccccc2c1/C=N/N1CCCCC1	OPRM1-OPRD1 inv 37 | OPRM1-D1 inv cf inactive | HTR5A inv count inactive
COCCN(C(=O)C1CCN(C(=O)c2ccccc2C)CC1)c1c(N)n(CC(C)C)c(=O)[nH]c1=O	none
Cc1ccccc1NC(=O)CCC(=O)OCC(=O)c1cccc([N+](=O)[O-])c1	OPRM1-OPRD1 inv 60 | OPRM1-D1 inv cf inactive | HTR5A inv count inactive
C#CCOc1ccc(/C=C2/C(=O)ON=C2C)cc1Br	none
CC(C)(C)c1cc(Cl)c(O)c(NC(=S)NC(=O)c2cccnc2)c1	OPRM1-OPRD1 inv 46.7 | OPRM1-D1 inv cf inactive | HTR5A inv count inactive
Cc1ccc(-c2ccccc2NC(=O)C2C3C=CC(C3)C2C(=O)O)o1 (centres undefined)	OPRM1-OPRD1 inv 34 | OPRM1-D1 inv cf inactive | HTR5A inv count inactive
Cc1cccnc1CCNC(=O)c1ccc(OC2CCN(Cc3ccccn3)CC2)cc1	none
O=C1Nc2ccccc2/C1=N/c1sc2c(c1C(=O)NCCc1ccccc1)CCCC2	OPRM1-OPRD1 inv 34 | OPRM1-D1 inv cf inactive | HTR5A inv count inactive
O=C(CCC(=O)OCC(=O)c1cccc([N+](=O)[O-])c1)Nc1cccc(Cl)c1Cl	OPRM1-OPRD1 inv 68.6 | OPRM1-D1 inv cf 64.2 | HTR5A inv count inactive
CN(c1ccccc1C(=O)Nc1ccc(S(=O)(=O)N2CCOCC2)cc1)S(=O)(=O)c1ccccc1	OPRM1-OPRD1 inv 33 | OPRM1-D1 inv cf inactive | HTR5A inv count inactive
O=C(/C=C/c1cccs1)Nc1ccncc1	none
Cc1cc(C)nc(-n2nc(C)c(C3(O)C(=O)Nc4ccccc43)c2N)n1 (centres undefined)	OPRM1-OPRD1 inv 23 | OPRM1-D1 inv cf inactive | HTR5A inv count inactive
CSc1nnc(C)c(/C=C/NOCc2ccc(Cl)cc2)n1	OPRM1-OPRD1 inv 43.8 | OPRM1-D1 inv cf inactive | HTR5A inv count inactive
CC(C)NC(=O)CN1C(=O)C(=O)c2ccccc21	OPRM1-OPRD1 inv 47 | OPRM1-D1 inv cf inactive | HTR5A inv count inactive
Cc1ccc(C(=O)COC(=O)c2cnccn2)cc1[N+](=O)[O-]	HTR5A inv ag 18.8, OPRM1-OPRD1 inv 53.9 | OPRM1-D1 inv cf 33.3 | HTR5A inv count inactive

Screening data deposited in PubChem BioAssay by The Scripps Research Institute Molecular Screening Center.
